# Data published in PubChem BioAssay (Tox21).
# Several values for one entry are separate records, joined by “and”; a condition that tells them apart may be missing. Equal entries are not always repeated. Inconclusive results are not listed. A call without a number means that no potency is given here. Some structures have more than one record in an assay (separate samples or runs), and their calls can disagree. Activity calls are given as the source filed them. Unless noted, calls follow the shape of the dose curve; as a rule, active = well fitted curve in the direction sought with a large enough effect in the repeat runs; inconclusive = weak or mixed curves; inactive = no such curve, though single readings can be large; an effect the other way counts as inactive or inconclusive.
# What was measured:
# [1] = qHTS assay to identify small molecule antagonists of the glucocorticoid receptor (GR) signaling pathway - cell viability counter screen (AID 720693); also: nearly all actives have a fitted effect of over 55% in size
# [2] = qHTS assay for identifying genotoxic compounds that show differential cytotoxicity against isogenic chicken DT40 cell lines with known DNA damage response pathways - wild type cell line (AID 743012); also: nearly all actives have a fitted effect of over 60% in size; also: potency is read from the fitted curve at half-maximal effect
# Outline: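 Cytotoxicity in repair-proficient parental chicken DT40 cells serves as the comparator for Rad54/Ku70- and Rev3-deficient lines. Cells were exposed to compounds for 40 h at 37 C/5% CO2, and ATP-based luminescence (CellTiter-Glo) measured viability.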
# [3] = qHTS assay for identifying genotoxic compounds that show differential cytotoxicity against isogenic chicken DT40 cell lines with known DNA damage response pathways - Rad54/Ku70 mutant cell line (AID 743015); also: nearly all actives have a fitted effect of over 60% in size; also: potency is read from the fitted curve at half-maximal effect
# [4] = qHTS assay to identify small molecule antagonists of the androgen receptor (AR) signaling pathway using the MDA cell line - cell viability counter screen (AID 743041; also: nearly all actives have a fitted effect of over 45% in size)
# Outline: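 Viability read by CellTiter-Fluor fluorescence in the same wells as the antagonist screen, added after 15.5 h of a 16 h, 37C exposure. Human breast carcinoma MDA-kb2 AR-luc cells, compounds co-dosed with agonist R1881.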
# [5] = qHTS assay to identify small molecule antagonists of the thyroid receptor (TR) signaling pathway - cell viability counter screen (AID 743064); also: nearly all actives have a fitted effect of over 50% in size
# Outline: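 GH3.TRE-Luc cells, 4 h pre-plating; cpd + T3 1 nM final; 37 °C 23.5 h; CellTiter-Fluor 30 min; fluorescence read.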
# [6] = qHTS assay to identify small molecule antagonists of the thyroid receptor (TR) signaling pathway (AID 743065); also: nearly all actives have a fitted effect of over 55% in size; also: potency is read from the fitted curve at half-maximal effect; as to activity, negative = inhibition: series mostly up to about 70 µM
# Outline: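 Antagonism measured as loss of luciferase signal in GH3 cells stably carrying a TRE-luciferase reporter, co-treated with compound and T3 (1 nM final) for 23.5 h at 37 C. Viability was read in the same well by CellTiter-Fluor.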
# [7] = system: thyroid hormone receptor (rat, GH3 cells); assay: qHTS assay to identify small molecule agonists of the thyroid receptor (TR) signaling pathway (AID 743066; calls by dose curve)
# [8] = target: Estrogen receptor (Homo sapiens) (UniProt P03372); assay: qHTS assay to identify small molecule antagonists of the estrogen receptor alpha (ER-alpha) signaling pathway (AID 743069; active = well fitted curve in the direction sought with a large enough effect in the signal ratio in the repeat runs, not every such curve was filed as active; the % refers to the signal ratio)
# Chain of Estrogen receptor (Homo sapiens) (P03372 whole entry, looked up): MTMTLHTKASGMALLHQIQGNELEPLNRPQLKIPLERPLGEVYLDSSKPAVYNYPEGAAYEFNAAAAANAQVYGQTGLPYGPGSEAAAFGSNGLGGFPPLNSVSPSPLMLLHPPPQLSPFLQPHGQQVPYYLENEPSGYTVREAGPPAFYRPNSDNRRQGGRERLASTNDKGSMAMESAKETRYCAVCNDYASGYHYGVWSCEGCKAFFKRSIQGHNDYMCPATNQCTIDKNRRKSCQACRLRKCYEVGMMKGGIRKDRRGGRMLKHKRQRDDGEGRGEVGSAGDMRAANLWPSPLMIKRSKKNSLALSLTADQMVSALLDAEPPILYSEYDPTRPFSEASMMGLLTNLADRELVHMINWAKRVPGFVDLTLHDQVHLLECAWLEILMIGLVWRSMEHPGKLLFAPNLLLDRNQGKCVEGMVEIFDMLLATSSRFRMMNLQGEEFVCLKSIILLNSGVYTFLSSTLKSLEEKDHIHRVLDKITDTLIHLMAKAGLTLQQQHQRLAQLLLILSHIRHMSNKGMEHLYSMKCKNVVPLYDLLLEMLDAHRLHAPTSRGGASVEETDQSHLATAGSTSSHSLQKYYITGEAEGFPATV
# Outline: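 Antagonist mode: compounds in DMSO were co-added with 17beta-estradiol to ER-alpha-bla HEK293 cells (2% charcoal-stripped serum) and left 18 h at 37C. Reporter inhibition was measured as FRET fluorescence after 2 h LiveBLAzer substrate at room temperature.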
# [9] = qHTS assay to identify small molecule antagonists of the estrogen receptor alpha (ER-alpha) signaling pathway - cell viability counter screen (AID 743074; calls by dose curve;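 also: HEK293 cells carrying ER-alpha-UAS-bla reporter stimulated with 17beta-estradiol; nearly all actives have a fitted effect of over 45% in size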)
# [10] = target: Estrogen receptor (Homo sapiens) (UniProt P03372); assay: qHTS assay to identify small molecule agonists of the estrogen receptor alpha (ER-alpha) signaling pathway (AID 743075; calls by dose curve;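 also: HEK293 GripTite cells with ER-alpha and UAS-driven beta-lactamase reporter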)
# [11] = target: Estrogen receptor (Homo sapiens) (UniProt P03372); assay: qHTS assay to identify small molecule agonists of the estrogen receptor alpha (ER-alpha) signaling pathway using the BG1 cell line (AID 743079); also: nearly all actives have a fitted effect of over 20% in size; also: potency is read from the fitted curve at half-maximal effect
# [12] = qHTS assay to identify small molecule antagonists of the estrogen receptor alpha (ER-alpha) signaling pathway using the BG1 cell line (AID 743080; calls by dose curve;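 also: BG1 cells stimulated with 17beta-estradiol alongside compound; series mostly up to about 70 µM; nearly all actives have a fitted effect of over 25% in size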)
# Outline: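 Luminescence from a 4×ERE-luciferase reporter in BG1-Luc-4E2 cells served as read-out. Cells, pre-cultured 5 days in stripped-serum phenol-red-free medium, were exposed to compound with 17beta-estradiol co-stimulation for 21.5 h at 37 C.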
# [13] = qHTS assay to identify small molecule antagonists of the estrogen receptor alpha (ER-alpha) signaling pathway using the BG1 cell line - cell viability counter screen (AID 743081);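 also: compound given together with 17beta-estradiol as the ER stimulus; series mostly up to about 70 µM; nearly all actives have a fitted effect of over 45% in size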
# [14] = qHTS assay for identifying genotoxic compounds that show differential cytotoxicity against isogenic chicken DT40 cell lines with known DNA damage response pathways - Rev3 mutant cell line (AID 743014); also: nearly all actives have a fitted effect of over 55% in size; also: potency is read from the fitted curve at half-maximal effect
# Aromatase (Homo sapiens) = Aromatase (Homo sapiens) (UniProt P11511); assay: qHTS assay to identify aromatase inhibitors (AID 743083); also: series mostly up to about 70 µM; nearly all actives have a fitted effect of over 55% in size
# Chain of Aromatase (Homo sapiens) (P11511 whole entry, looked up): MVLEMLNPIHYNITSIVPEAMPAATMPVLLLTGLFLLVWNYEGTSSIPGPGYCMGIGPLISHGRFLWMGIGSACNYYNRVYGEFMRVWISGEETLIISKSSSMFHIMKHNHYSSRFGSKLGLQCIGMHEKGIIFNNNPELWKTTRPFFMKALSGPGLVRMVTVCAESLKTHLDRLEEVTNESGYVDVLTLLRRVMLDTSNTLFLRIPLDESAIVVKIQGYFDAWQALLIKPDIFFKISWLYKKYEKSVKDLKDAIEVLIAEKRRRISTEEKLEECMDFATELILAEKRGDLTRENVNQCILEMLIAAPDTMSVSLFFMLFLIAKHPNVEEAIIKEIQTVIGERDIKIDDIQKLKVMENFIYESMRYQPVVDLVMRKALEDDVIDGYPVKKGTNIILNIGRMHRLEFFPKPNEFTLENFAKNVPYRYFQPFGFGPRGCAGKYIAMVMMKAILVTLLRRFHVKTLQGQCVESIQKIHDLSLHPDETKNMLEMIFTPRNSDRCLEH
# [15] = qHTS assay to identify small molecule antagonists of the androgen receptor (AR) signaling pathway - cell viability counter screen (AID 743033; also: nearly all actives have a fitted effect of over 45% in size; also: potency is read from the fitted curve at half-maximal effect)
# [16] = target: Androgen receptor (Homo sapiens) (UniProt P10275); assay: qHTS assay to identify small molecule antagonists of the androgen receptor (AR) signaling pathway (AID 743035; active = well fitted inhibition curve with a large enough effect in the signal ratio in the repeat runs, not every such curve was filed as active; the % refers to the signal ratio)
# Chain of Androgen receptor (Homo sapiens) (P10275 whole entry, looked up): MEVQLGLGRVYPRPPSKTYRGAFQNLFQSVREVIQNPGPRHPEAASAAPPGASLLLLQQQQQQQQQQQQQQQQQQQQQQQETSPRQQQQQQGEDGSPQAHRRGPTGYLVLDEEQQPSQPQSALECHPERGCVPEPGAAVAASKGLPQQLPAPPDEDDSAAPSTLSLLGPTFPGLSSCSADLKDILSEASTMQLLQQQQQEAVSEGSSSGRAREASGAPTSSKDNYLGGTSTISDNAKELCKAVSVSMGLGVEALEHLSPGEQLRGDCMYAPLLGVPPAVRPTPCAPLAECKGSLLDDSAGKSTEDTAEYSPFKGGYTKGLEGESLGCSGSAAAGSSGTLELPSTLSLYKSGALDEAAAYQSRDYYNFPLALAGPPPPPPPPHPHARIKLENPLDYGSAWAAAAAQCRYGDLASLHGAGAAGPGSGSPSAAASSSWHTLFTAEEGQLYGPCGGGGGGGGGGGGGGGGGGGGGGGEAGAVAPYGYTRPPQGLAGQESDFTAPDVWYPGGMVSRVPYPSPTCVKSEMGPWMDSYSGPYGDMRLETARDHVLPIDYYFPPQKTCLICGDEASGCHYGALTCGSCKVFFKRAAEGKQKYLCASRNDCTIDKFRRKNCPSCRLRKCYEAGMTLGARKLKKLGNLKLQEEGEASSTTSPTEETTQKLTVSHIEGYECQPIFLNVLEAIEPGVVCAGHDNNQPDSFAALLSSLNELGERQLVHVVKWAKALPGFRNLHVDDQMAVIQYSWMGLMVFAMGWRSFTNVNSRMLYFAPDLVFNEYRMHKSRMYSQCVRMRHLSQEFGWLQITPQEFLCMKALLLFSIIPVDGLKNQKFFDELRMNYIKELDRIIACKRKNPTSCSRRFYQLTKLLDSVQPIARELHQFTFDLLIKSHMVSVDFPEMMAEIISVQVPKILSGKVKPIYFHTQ
# Outline: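 Steps: seed AR-UAS-bla GripTite HEK293 cells, incubate 4 h at 37C; pin in test compound, then add agonist R1881; incubate 16 h at 37C; add LiveBLAzer B/G FRET substrate, 2 h at room temperature; read fluorescence.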
# [17] = target: Androgen receptor (Homo sapiens) (UniProt P10275); assay: qHTS assay to identify small molecule agonists of the androgen receptor (AR) signaling pathway (AID 743036; active = well fitted activation curve with a large enough effect in the signal ratio in the repeat runs, with a control signal flat, not every such curve was filed as active; the % refers to the signal ratio)
# Outline: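 AR-bla HEK293 cells, 2,000/well; 4 h preincubation 37C/5% CO2; compound (DMSO) 16 h at 37C; LiveBLAzer B/G FRET substrate 2 h RT; fluorescence intensity read-out.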
# [18] = target: Androgen receptor (Homo sapiens) (UniProt P10275); assay: qHTS assay to identify small molecule agonists of the androgen receptor (AR) signaling pathway using the MDA cell line (AID 743040; also: nearly all actives have a fitted effect of over 20% in size)
# Outline: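 Luciferase agonist assay: 16 h compound exposure at 37C without CO2 in MDA-kb2 AR-luc cells, whose MMTV promoter responds to both AR and GR. Luminescence measured after 30 min room-temperature incubation with ONE-Glo.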
# [19] = target: Androgen receptor (Homo sapiens) (UniProt P10275); assay: qHTS assay to identify small molecule antagonists of the androgen receptor (AR) signaling pathway using the MDA cell line (AID 743042; also: nearly all actives have a fitted effect of over 55% in size)
# Outline: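 Antagonist mode: compounds plus R1881 agonist added to MDA-kb2 AR-luc cells, incubated 16 h at 37C. Luciferase reporter luminescence quantified, with multiplexed CellTiter-Fluor readout for cell viability.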
smiles,measurement,setting,value
C=CCOC(=O)c1ccccc1C(=O)OCC=C,outcome,[1],inactive
same,Potency,[2],inactive
same,Potency,[3],inactive
same,Potency,[4],inactive
same,Potency,[5],inactive
same,Potency,[6],inactive
same,Potency,[7],inactive
same,Potency,[8],inactive
same,outcome,[9],inactive
same,Potency,[10],inactive
same,Potency,[11],inactive
same,Potency,[12],inactive
same,Potency,[13],inactive
CCCCCCCCCCCCCCCO,outcome,[1],inactive
same,Potency,[2],inactive
same,Potency,[14],inactive
same,Potency,[3],inactive
same,Potency,[4],inactive
same,Potency,[6],inactive
same,Potency,[7],inactive
same,Potency,[13],inactive
same,Potency,Aromatase (Homo sapiens),inactive
CCN(CC)CCCC(C)Nc1ccnc2cc(Cl)ccc12 (stereo not given),outcome,[1],inactive
same,Potency,[2],21.1 µM (active)
same,Potency,[14],13.3 µM (active) and 2.66 µM (active)
same,Potency,[3],18.8 µM (active)
same,"viability change, negative = cytotoxic",[4],-15.9% [at 8.47 µM] (inactive)
same,Potency,[6],26.6 µM (active)
same,"activity, negative = inhibition",[6],-19.4% [at 8.44 µM] (inactive)
same,Potency,[7],inactive
same,outcome,[9],inactive
same,Potency,[10],inactive
same,Potency,[11],inactive
same,Potency,[12],inactive
same,Potency,[13],inactive
same,Potency,Aromatase (Homo sapiens),inactive
CC(C)(C)[C@@H](O)[C@@H](Cc1ccc(Cl)cc1)n1cncn1,outcome,[1],inactive
same,Potency,[2],inactive and 48.5 µM (active)
same,Potency,[14],30.6 µM (active)
same,Potency,[3],61.1 µM (active)
same,Potency,[15],inactive
same,Potency,[4],inactive
same,Potency,[6],inactive
same,Potency,[7],inactive
same,outcome,[9],inactive
same,Potency,[13],inactive
same,Potency,Aromatase (Homo sapiens),inactive
c1ccc(OCCOc2ccccc2)cc1,outcome,[1],inactive
same,Potency,[2],inactive
same,Potency,[14],inactive
same,Potency,[3],inactive
same,Potency,[4],inactive
same,Potency,[6],inactive
same,Potency,[7],inactive
same,Potency,[8],inactive
same,outcome,[9],inactive
same,Potency,[10],inactive
same,Potency,[11],61.1 µM (active) and 54.5 µM (active)
same,Potency,[13],inactive
same,Potency,Aromatase (Homo sapiens),inactive
CSCCC=O,outcome,[1],inactive
same,Potency,[2],inactive
same,Potency,[3],inactive
same,Potency,[4],inactive
same,Potency,[5],inactive
same,outcome,[9],inactive
same,Potency,[13],inactive
same,Potency,Aromatase (Homo sapiens),inactive
c1ccc2c(c1)ccc1ccccc12,outcome,[1],inactive
same,Potency,[14],68.6 µM (active)
same,Potency,[3],30.6 µM (active)
same,outcome,[16],inactive
same,Potency,[17],inactive
same,Potency,[18],inactive
same,Potency,[4],inactive
same,outcome,[19],inactive
same,Potency,[5],inactive
same,Potency,[7],inactive
same,outcome,[9],inactive
same,Potency,[10],inactive
same,Potency,[11],inactive
same,Potency,[12],inactive
same,Potency,[13],inactive
same,Potency,Aromatase (Homo sapiens),inactive
CCCCCCCCC/C=C/CC1CC(=O)OC1=O (stereo not given),outcome,[1],inactive
same,Potency,[2],inactive
same,Potency,[14],48.6 µM (active)
same,Potency,[3],inactive
same,Potency,[4],inactive
same,Potency,[7],inactive
same,outcome,[9],inactive
same,Potency,[13],inactive
CCCCCCCCCCCCc1ccccc1,outcome,[1],inactive
same,Potency,[2],inactive
same,Potency,[14],inactive
same,Potency,[3],inactive
same,Potency,[15],inactive
same,Potency,[4],inactive
same,outcome,[9],inactive
same,Potency,[13],inactive
same,Potency,Aromatase (Homo sapiens),inactive
CCCCC(CC)COC(=O)CS (stereo not given),outcome,[1],inactive
same,Potency,[2],inactive
same,Potency,[14],inactive
same,Potency,[3],inactive and 61.1 µM (active)
same,Potency,[15],inactive
same,Potency,[4],inactive
same,Potency,[6],inactive
same,Potency,[7],inactive
same,outcome,[9],inactive
same,Potency,[13],inactive
O=C(O)CCCCCCCCCCC(=O)O,outcome,[1],inactive
same,Potency,[2],inactive
same,Potency,[14],inactive
same,Potency,[3],inactive
same,Potency,[4],inactive
same,Potency,[5],inactive
same,Potency,[6],inactive
same,Potency,[7],inactive
same,outcome,[9],inactive
same,Potency,[10],inactive
same,Potency,[11],inactive and 61.1 µM (active)
same,Potency,[12],inactive
same,Potency,[13],inactive
same,Potency,Aromatase (Homo sapiens),inactive
OCCOCCN1CCN(C2=Nc3ccccc3Sc3ccccc32)CC1,outcome,[1],inactive
same,Potency,[2],29.8 µM (active) and 8.41 µM (active)
same,Potency,[14],26.6 µM (active) and 9.44 µM (active)
same,Potency,[3],26.6 µM (active)
same,Potency,[15],inactive and 26.8 µM (active)
same,Potency,[4],inactive
same,Potency,[7],inactive
same,outcome,[9],inactive
same,Potency,[13],inactive
O=C(Oc1ccccc1)c1ccccc1,outcome,[1],inactive
same,Potency,[2],inactive
same,Potency,[14],inactive
same,Potency,[3],inactive
same,Potency,[4],inactive
same,Potency,[5],inactive
same,Potency,[6],inactive
same,Potency,[7],inactive
same,outcome,[9],inactive
same,Potency,[13],inactive
same,Potency,Aromatase (Homo sapiens),inactive
CCCCCCCCCCCCCCO,outcome,[1],inactive
same,Potency,[2],inactive
same,Potency,[14],inactive
same,Potency,[3],inactive
same,Potency,[4],inactive
same,Potency,[5],inactive
same,Potency,[6],inactive
same,Potency,[7],inactive
same,Potency,[8],inactive
same,outcome,[9],inactive
same,Potency,[10],inactive
same,Potency,[11],inactive
same,Potency,[12],inactive
same,Potency,[13],inactive
same,Potency,Aromatase (Homo sapiens),inactive
COc1ccc(Cl)cc1C(=O)NCCc1ccc(S(=O)(=O)NC(=O)NC2CCCCC2)cc1,outcome,[1],inactive
same,Potency,[14],inactive
same,Potency,[15],inactive
same,Potency,[4],inactive
same,Potency,[5],inactive
same,Potency,[6],inactive
same,Potency,[7],inactive
same,outcome,[9],inactive
same,Potency,[13],inactive
same,Potency,Aromatase (Homo sapiens),inactive
O=c1[nH]c(=O)n([C@H]2C[C@H](O)[C@@H](CO)O2)cc1Br,outcome,[1],inactive
same,Potency,[2],inactive
same,Potency,[3],11.9 µM (active) and 24.7 µM (active)
same,Potency,[15],inactive
same,Potency,[4],inactive
same,Potency,[6],inactive
same,Potency,[7],inactive
same,Potency,[8],inactive
same,outcome,[9],inactive
same,Potency,[10],inactive
same,Potency,[13],inactive
same,Potency,Aromatase (Homo sapiens),inactive
O=C(O)c1ccccc1C(c1ccc(O)cc1)c1ccc(O)cc1,outcome,[1],inactive
same,Potency,[2],inactive
same,Potency,[14],inactive
same,Potency,[3],inactive
same,outcome,[16],inactive
same,Potency,[17],inactive
same,Potency,[18],inactive
same,Potency,[4],inactive
same,outcome,[19],inactive
same,Potency,[6],inactive
same,Potency,[7],inactive
same,Potency,[10],inactive
same,Potency,[11],inactive
same,Potency,[12],inactive
same,Potency,[13],inactive
same,Potency,Aromatase (Homo sapiens),inactive
CCC(O)OCCCOC (stereo not given),outcome,[1],inactive
same,Potency,[2],inactive
same,Potency,[14],inactive
same,Potency,[3],inactive
same,Potency,[15],inactive
same,Potency,[4],inactive
same,Potency,[6],inactive
same,Potency,[7],inactive
same,outcome,[9],inactive
same,Potency,[13],inactive
same,Potency,Aromatase (Homo sapiens),inactive
O=c1[nH]c(=O)n([C@H]2CCCO2)cc1F,outcome,[1],inactive
same,Potency,[2],inactive
same,Potency,[14],inactive
same,Potency,[3],inactive
same,Potency,[4],inactive
same,Potency,[6],inactive
same,Potency,[7],inactive
same,outcome,[9],inactive
same,Potency,[13],inactive
same,Potency,Aromatase (Homo sapiens),inactive
C=C(C)C(=O)O[C@H]1C[C@@H]2CC[C@@]1(C)C2(C)C,outcome,[1],inactive
same,Potency,[2],inactive
same,Potency,[14],inactive
same,Potency,[3],inactive
same,Potency,[4],inactive
same,Potency,[5],inactive
same,Potency,[6],inactive
same,Potency,[7],inactive
same,Potency,[8],inactive
same,outcome,[9],inactive
same,Potency,[10],inactive
same,Potency,[11],inactive
same,Potency,[12],inactive
same,Potency,[13],inactive
same,Potency,Aromatase (Homo sapiens),inactive
O=C(CC(C(=O)OC1CCCCC1)S(=O)(=O)O)OC1CCCCC1 (stereo not given),outcome,[1],inactive
same,Potency,[2],inactive and 17 µM (active)
same,Potency,[14],inactive and 17 µM (active)
same,Potency,[3],inactive and 12 µM (active)
same,Potency,[15],inactive
same,Potency,[4],inactive
same,Potency,[6],inactive
same,Potency,[7],inactive
same,outcome,[9],inactive
same,Potency,[13],inactive
same,Potency,Aromatase (Homo sapiens),inactive
